26S disassembly = blocks ATP-dependent breakdown of the yeast 26S proteasome; anti-FLAG beads, GFP-proteasome disassembly, flow cytometry; inhibition of disassembly, % (test concentration not listed); 24,000 compounds, 0.2% hits; AID 751;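 active means inhibition of disassembly above about 33%, limit read from the data; inconclusive means likely self-fluorescent, control bead median signal at least 40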;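 further: plate controls were ATP control with full disassembly for no effect and ATP-gamma-S intact proteasomes for full effect; higher percent means more bead fluorescence retained so stronger block of disassembly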
S aureus QS inh = S. aureus quorum sensing inhibition; S. aureus RN6390 RNAIII-GFP reporter, AIP-induced, flow cytometry 3 h; inhibition, % at 2 µM; 24,000 compounds, 0.3% hits;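 active means share of bacteria positive for the green fluorescent reporter and its mean brightness both inhibited by 50% or more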;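 further: 0% = AIP-stimulated control and 100% = unstimulated bacteria without AIP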
VLA-4 antagonist = inhibitors of LDV-FITC ligand binding to Mn2+-activated human VLA-4 integrin. Jurkat cells, LDV-FITC binding with Mn2+, flow cytometry; 100% = Mn2+-driven binding gain fully reversed. 24,000 compounds, 0.2% hits. inhibition, % at 10 µM (by protocol). P13612;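 active means inhibition above 50%; inconclusive means compound itself fluorescent, judged against control cell fluorescence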;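 further: 0% = Mn2+ stimulated cells lacking compound and 100% = ligand binding without Mn2+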
Target sequence (P13612 whole entry, looked up): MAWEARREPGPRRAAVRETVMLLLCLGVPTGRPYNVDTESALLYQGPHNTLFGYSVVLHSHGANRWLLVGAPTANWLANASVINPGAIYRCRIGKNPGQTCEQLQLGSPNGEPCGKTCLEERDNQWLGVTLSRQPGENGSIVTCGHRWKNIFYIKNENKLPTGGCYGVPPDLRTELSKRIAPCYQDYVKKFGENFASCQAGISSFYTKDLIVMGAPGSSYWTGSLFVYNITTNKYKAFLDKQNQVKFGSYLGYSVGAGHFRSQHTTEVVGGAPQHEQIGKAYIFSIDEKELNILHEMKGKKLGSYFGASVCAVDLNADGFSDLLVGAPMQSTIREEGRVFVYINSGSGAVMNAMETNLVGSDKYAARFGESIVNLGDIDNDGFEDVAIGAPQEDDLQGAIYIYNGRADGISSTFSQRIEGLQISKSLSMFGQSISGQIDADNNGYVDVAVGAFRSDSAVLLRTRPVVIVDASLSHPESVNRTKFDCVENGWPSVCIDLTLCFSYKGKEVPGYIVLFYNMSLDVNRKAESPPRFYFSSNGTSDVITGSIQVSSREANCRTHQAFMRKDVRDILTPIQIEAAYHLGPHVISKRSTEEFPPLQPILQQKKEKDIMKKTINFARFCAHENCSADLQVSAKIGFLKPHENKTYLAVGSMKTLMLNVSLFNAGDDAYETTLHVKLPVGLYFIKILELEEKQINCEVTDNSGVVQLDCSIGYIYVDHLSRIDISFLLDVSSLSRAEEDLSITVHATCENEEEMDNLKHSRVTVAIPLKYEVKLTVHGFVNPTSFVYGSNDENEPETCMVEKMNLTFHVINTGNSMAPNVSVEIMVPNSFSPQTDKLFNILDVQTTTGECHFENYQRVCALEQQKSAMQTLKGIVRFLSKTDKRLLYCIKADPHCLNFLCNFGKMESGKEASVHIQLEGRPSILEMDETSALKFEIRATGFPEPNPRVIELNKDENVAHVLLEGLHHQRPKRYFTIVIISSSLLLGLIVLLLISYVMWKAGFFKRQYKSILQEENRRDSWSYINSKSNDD
VLA-4 allo ag = allosterically activates the human VLA-4 integrin; Jurkat cells, LDV-FITC binding, flow cytometry; activation, % at 10 µM (by protocol); 24,000 tested, under 10 active; AID 528;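 active means fluorescent ligand binding to cells raised by more than 40% of the manganese-induced maximum; inconclusive means compound's own fluorescence above 85% of the ligand control signal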;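 further: 0% = ligand binding without compound and 100% = manganese-stimulated maximal binding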
Jurkat autofluor = compound fluoresces in Jurkat cells, VLA-4 screen interference; 24,000 compounds, 0.61% hits; fluorescence ratio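 (tested at 10 µM compound in the well)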; compound autofluorescence, flow cytometry; stronger effect = higher value; 1 = vehicle-only cell background;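 active means fluorescence ratio above 2.44, which is 1 plus 3 SD of all ratios; inconclusive means signal too bright to measure linearly, ratio around 10 or more; inactive means fluorescence ratio below 2.44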;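 further: green fluorescence of cells measured with 488 nm excitation and 530 nm emission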
LNCaP diff act = LNCaP prostate cell differentiation activation; side scatter shift, % at 10 µM; AID 795; 24,000 compounds, 0.56% hits; flow cytometry side scatter, 4 d;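 active means side scatter shift above 30%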;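 further: androgen-responsive LNCaP prostate cancer cells in charcoal-stripped serum medium; percent of cells past a gate set so DMSO wells show 10% shift; higher shift means more granular cells and more differentiation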
An asterisk follows results filed as active. The list is not random: actives were taken first. Their share in the collection is about 1.8%.

For CC(=O)c1cccc(-n2nnnc2SCC(=O)N2CCCC2)c1 the results were 26S disassembly -2, S aureus QS inh 0, VLA-4 antagonist -10, VLA-4 allo ag 0, Jurkat autofluor 1 and LNCaP diff act 4.
Screening Nc1ccc(Nc2ccccc2N)cc1 returned 26S disassembly inconclusive, S aureus QS inh 9, VLA-4 antagonist inconclusive, VLA-4 allo ag inconclusive, Jurkat autofluor 5.2* and LNCaP diff act 0.
For CNc1nn(-c2cccc(Cl)c2)nc1N the results were 26S disassembly inconclusive, S aureus QS inh 4, VLA-4 antagonist inconclusive, VLA-4 allo ag inconclusive, Jurkat autofluor 8.1* and LNCaP diff act 13.
For CC1(C)CC(=O)CC(C)(C)N1OC(=O)c1ccccn1 the results were 26S disassembly 0, S aureus QS inh 3, VLA-4 antagonist -15, VLA-4 allo ag -4, Jurkat autofluor 0.96 and LNCaP diff act 6.
For Cc1ccc2c(c1)NC(=O)C(CC(=O)NCCCN1CCN(c3cc(Cl)ccc3C)CC1)O2 (stereo not given) the results were 26S disassembly -1, S aureus QS inh 0, VLA-4 antagonist -3, VLA-4 allo ag -9, Jurkat autofluor 1 and LNCaP diff act 44*.
CCC(=O)c1ccc(OCC(O)Cn2cnc3ccccc32)cc1 (stereo not given) was read as 26S disassembly 0, S aureus QS inh -2, VLA-4 antagonist inconclusive, VLA-4 allo ag inconclusive, Jurkat autofluor 3.2* and LNCaP diff act 14.
COc1cc(C2c3c(oc4c(C)cc(C)cc4c3=O)C(=O)N2Cc2cccnc2)cc(OC)c1OC (stereo not given) was read as 26S disassembly 0, S aureus QS inh 1, VLA-4 antagonist -10, VLA-4 allo ag -6, Jurkat autofluor 1.1 and LNCaP diff act 6.
`O=C(Nc1nc2ccccc2s1)C1=NN(c2ccccc2)C(=O)CC1` gave S aureus QS inh 0.
COc1ccc(CCNC(=O)C2CCN(Cc3nc(-c4ccccc4C)oc3C)CC2)cc1OC was read as 26S disassembly -2, S aureus QS inh -3, VLA-4 antagonist 12, VLA-4 allo ag -5, Jurkat autofluor 1.1 and LNCaP diff act 11.
`CC1c2nc3ccccc3n2C(CC(=O)NCc2ccccn2)C(=O)N1Cc1ccccc1` (stereo not given) gave 26S disassembly -2, S aureus QS inh 1, VLA-4 antagonist 3, VLA-4 allo ag 0, Jurkat autofluor 0.99 and LNCaP diff act 8.
Screening CCN(CC)CC(=O)Nc1ccc(-c2nc3cc(NC(=O)CN(CC)CC)ccc3o2)cc1 returned 26S disassembly 0, S aureus QS inh 0, VLA-4 antagonist -26, VLA-4 allo ag 14, Jurkat autofluor 1.1 and LNCaP diff act 42*.
Screening Cc1noc(C)c1S(=O)(=O)Nc1ccc(C(=O)NC2CCCCC2)cc1 returned 26S disassembly 3, S aureus QS inh -2, VLA-4 antagonist inconclusive, VLA-4 allo ag inconclusive, Jurkat autofluor 3* and LNCaP diff act 4.
`COc1ccc(CNc2nc3c(c(C(F)(F)F)n2)CCCCC3)cc1` gave 26S disassembly -3, S aureus QS inh 6, VLA-4 antagonist -5, VLA-4 allo ag 3, Jurkat autofluor 1.1 and LNCaP diff act 6.
CC(C)Cc1nc2oc3c(N4CCN(CCO)CC4)ncnc3c2c2c1CCCC2 was read as 26S disassembly 0, S aureus QS inh 3, VLA-4 antagonist -16, VLA-4 allo ag 9, Jurkat autofluor 0.95 and LNCaP diff act 32*.
`COc1ccccc1-c1nnc(NC(=O)c2ccc(S(=O)(=O)N(C)C)cc2)o1` gave 26S disassembly 0, S aureus QS inh 4, VLA-4 antagonist inconclusive, VLA-4 allo ag inconclusive, Jurkat autofluor 5.1* and LNCaP diff act 6.
For CCCCOc1ccc(-c2nnn(CC(=O)NCc3ccco3)n2)cc1 the results were 26S disassembly 0, S aureus QS inh 2, VLA-4 antagonist -10, VLA-4 allo ag 4, Jurkat autofluor 1.1 and LNCaP diff act 22.
Screening O=C(Nc1ccc2c(c1)OCO2)C(c1ccccc1)N1CCCCC1 (stereo not given) returned 26S disassembly -4, S aureus QS inh 12, VLA-4 antagonist -1, VLA-4 allo ag -3, Jurkat autofluor 1 and LNCaP diff act 12.
For Cn1nnnc1SCC(=O)Nc1ccccc1C(=O)NCc1ccccc1 the results were 26S disassembly 2, S aureus QS inh -1, VLA-4 antagonist 0, VLA-4 allo ag -2, Jurkat autofluor 1 and LNCaP diff act 3.
`COc1ccc(CCN2CCC(Nc3nc4ccccc4n3Cc3ccc(F)cc3)CC2)cc1` gave 26S disassembly 1, S aureus QS inh 4, VLA-4 antagonist inconclusive, VLA-4 allo ag inconclusive, Jurkat autofluor 2.6* and LNCaP diff act 66*.
For Cc1ccc(-c2nc(C3CCN(S(C)(=O)=O)CC3)no2)cc1 the results were 26S disassembly -1, S aureus QS inh 2, VLA-4 antagonist -4, VLA-4 allo ag 3, Jurkat autofluor 1.1 and LNCaP diff act 12.
Cc1ccc(S(=O)(=O)c2c(C)nn(C(C)(C)C)c2OC(=O)C2CCCC2)cc1 was read as 26S disassembly -1, S aureus QS inh -12, VLA-4 antagonist inconclusive, VLA-4 allo ag inconclusive, Jurkat autofluor 1.1 and LNCaP diff act 1.
Screening CCOC(=O)c1[nH]c(C)c(C(=O)N2CCN(c3cccc(Cl)c3)CC2)c1C returned 26S disassembly 1, S aureus QS inh -4, VLA-4 antagonist inconclusive, VLA-4 allo ag inconclusive, Jurkat autofluor 1.2 and LNCaP diff act 4.
`N=c1n(CCO)c2ccccc2n1CCOc1ccc(Cl)cc1Cl` gave 26S disassembly 1, S aureus QS inh -2, VLA-4 antagonist 13, VLA-4 allo ag -5, Jurkat autofluor 1.1 and LNCaP diff act 39*.
COc1ccccc1NC(=O)NC1(C(=O)N2CCC(O)CC2)CCCCC1 was read as 26S disassembly -5, S aureus QS inh 8, VLA-4 antagonist -2, VLA-4 allo ag -4, Jurkat autofluor 0.99 and LNCaP diff act 9.
O=c1ccc2cc3c([nH]c4ccc(Br)cc43)oc-2c1O was read as 26S disassembly -1, S aureus QS inh 0, VLA-4 antagonist inconclusive, VLA-4 allo ag inconclusive, Jurkat autofluor 6.6* and LNCaP diff act 7.
COCCNC(=O)CC(NS(=O)(=O)c1ccc(NC(C)=O)cc1)C(C)C (stereo not given) was read as 26S disassembly -1, S aureus QS inh 0, VLA-4 antagonist -3, VLA-4 allo ag 2, Jurkat autofluor 1.1 and LNCaP diff act 31*.
COc1ccc(-c2nnc(NC(=O)c3ccc(S(=O)(=O)N4COCC4(C)C)cc3)o2)cc1 was read as 26S disassembly -2, S aureus QS inh 12, VLA-4 antagonist inconclusive, VLA-4 allo ag inconclusive, Jurkat autofluor 6.3* and LNCaP diff act 6.
